Screens as filed in PubChem BioAssay.
This is a sample that favours compounds with a hit; in the whole collection about 21% have one here.
Pf growth 48h – Primary qHTS for delayed death inhibitors of the malarial parasite plastid, 48 hour incubation; P. falciparum luciferase growth in erythrocytes, 48 h; AID 504832, 2011; 310,000 compounds, 5.9% hits; Potency, µM (titrated, usually from 28.7 µM), usual class: inhibitors
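Luminescence readout; reporter = integrated firefly luciferase in P. falciparum. RBC culture at 2% hematocrit, 0.1% parasitemia final, 37 C/5% CO2; decreased signal taken as growth inhibition.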
Cycloheximide cs – Cycloheximide Counterscreen for Small Molecule Inhibitors of Shiga Toxin; max response, %; cell reporter, cycloheximide protein synthesis inhibition counterscreen; 300,000 compounds, 12% hits; in the data active = max response mostly above about 13%, no sharp cut-off; inactive = mostly below about 14%; also: read at 38.3 µM for the half of the compounds with a filed dose
AMA1-RON2 inh – qHTS for Inhibitors of AMA1-RON; Towards Development of Antimalarial Drug Lead: Primary Screen. AlphaScreen AMA1-biotinylated RON2 peptide binding. Potency, µM (series often up to 58.2 µM), actives largely listed as inhibitors. 360,000 compounds, 0.2% hits. AID 720542, 2013; also: nearly all actives have a fitted effect of over 45% in size
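AMA1 (3D7) with his tag at 25 nM final met compounds first, then biotinylated RON2 peptide at 25 nM; detection used donor plus acceptor beads, 10 µg/mL apiece, read by AlphaScreen after 30 min at room temperature.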
Pf growth 96h – Primary qHTS for delayed death inhibitors of the malarial parasite plastid, 96 hour incubation; P. falciparum luciferase reporter growth, 96 h; Potency, µM (doses to about 28.7 µM), hits mostly inhibitors; 320,000 compounds, 6.9% hits; AID 504834, 2011
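Luminescence readout: decreased luciferase signal marks inhibited growth of reporter-expressing P. falciparum in infected red cells (2% hematocrit, 0.05% parasitemia final), exposed to compound two generations (96 h, 37 C, 5% CO2).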
HCV inh – qHTS Assay for Inhibitors of Hepatitis C Virus (HCV) | Huh7.5.1 HCVcc-Cre infection, luciferase reporter, 44 h | Potency, µM (highest dose often 41.8 µM), usual class: inhibitors | 340,000 compounds, 3.4% hits
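Luciferase read-out (15 sec integration) after a 15 min room-temperature substrate step quantifies HCVcc-Cre infection. Cells, 1,000 per well, had compound added 4 h post-plating, then virus at ~0.5 moi, and were cultured 44 h.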
Shiga toxin inh – A qHTS for Small Molecule Inhibitors of Shiga Toxin; Vero cells, Shiga toxin protein synthesis inhibition reporter; inhibition, % at 38.7 µM; 290,000 compounds, 9.2% hits; AID 2315, 2010; in the data active = inhibition mostly above about 28%, no sharp cut-off; inactive = mostly below about 43%
A number is an active result; i = inactive; ? = inconclusive; nt = no result shown; [ ] = another dose, or the depositor's remark. Unless noted, calls follow the shape of the dose curve; as a rule, active = well fitted curve in the direction sought with a large enough effect; inconclusive = small, poorly fitted or top-dose-only effect, or another doubt; inactive = no such curve, though single readings can be large; an effect the other way counts as inactive or inconclusive.

SMILES	Pf growth 48h	Cycloheximide cs	AMA1-RON2 inh	Pf growth 96h	HCV inh	Shiga toxin inh
COc1cc(NC(=O)C/C(C)=N/NC(=O)Cc2ccccc2)c(OC)cc1Cl	i	i	i	i	i	i
CCN[C@@H]1C[C@H](C)S(=O)(=O)c2sc(S(N)(=O)=O)cc21	i	nt	nt	?	nt	nt
OC(C#CCN1CCOCC1)c1cccs1 (stereo not drawn)	i	37	i	i[5.75 µM]	i	i
O=C(NC(CO)(CO)CO)c1coc(=O)c(Br)c1	?	i	i	?	i	i
O=C(CCc1nc(-c2ccccc2Cl)no1)Nc1cccnc1	i	i	i	i	12.6µM	i
Cc1ccc2nc3sc(C(=O)NCc4ccco4)c(N)c3cc2c1	i	23	i	i	i	68
CCCOc1ccc(CSc2nc3ccccc3[nH]2)cc1	i	49	i	i	nt	84
COc1ccccc1-c1noc(CCC(=O)Nc2cccnc2)n1	nt	nt	i	nt	nt	nt
CC1CCN(C(=O)c2cc3ccccc3c(=O)o2)CC1	i	i	i	i	i	43.8
COc1ccccc1OCc1ccc(C(=O)Nc2ccccc2F)cc1	i	6.7	i	i	i	47
C[N+]12CCC(CC1)C(=C(c1ccccc1)c1ccccc1)C2	0.74µM	i	i	0.59µM	?	i
COc1cccc(CNC(=O)C2CCN(S(=O)(=O)c3ccc(Br)s3)CC2)c1	?	i	i	i	?	i
c1ccc(Oc2cc(-c3ccccc3)ncn2)cc1	i	59	i	i	i	127
CC(=O)Nc1cccc(/C(C)=N/NC(=O)c2ccc(O)cc2)c1	i	31.0	i	i	i	i
O=C(CCCCn1cnc2c(=S)nc[nH]c21)Nc1ccc(C(=O)O)c(O)c1	nt	nt	i	nt	i	nt
S=C1NC(c2ccccc2)=NCN1c1ccccc1	nt	30	i	i	?	i
CCCn1c(C(O)c2cccc(OC)c2)nc2ccccc21 (stereo not drawn)	?	i	i	i	i	i
O=c1c(Br)c(N2CCCCC2)cnn1-c1ccccc1	i	21	i	i	i	116
C=CC[n+]1ccc(/C=C2\C=Cc3cc(C)ccc3N2CC)c2ccccc21	?	i	?	i	2.51µM	i
Cc1cccc2cc(CN(CC3CCCO3)C(=S)Nc3ccccc3)c(=O)[nH]c12 (stereo not drawn)	i	i	i	i	?	i
O=C(c1ccc(C#Cc2ccccc2)o1)N1CCN(c2ccccn2)CC1	i	i	i	8.3µM	?	i
COC(=O)c1ccc2c(=O)n(CC3CCCO3)c(SCC(=O)Nc3ccc(OC)cc3OC)nc2c1 (stereo not drawn)	6.57µM	i	i	?	i	i
COc1ccc(C(=O)N2CCN(c3cccc(C)c3C)CC2)cc1S(=O)(=O)NC1CC1	i	nt	i	?	?	nt
CN(C(=O)c1cccnc1)c1nnc(-c2ccccn2)s1	i	51	i	i	i	i
N=C1C(c2ccccc2)=C(O)CN1c1cccc(S(=O)(=O)N2CCOCC2)c1	i	i	i	i	i	i
SMILES	Pf growth 48h	Cycloheximide cs	AMA1-RON2 inh	Pf growth 96h	HCV inh	Shiga toxin inh
O=C(CSc1nnc(-c2ccco2)o1)N1CCCCC1	i	25	i	i	i	66
C/C(CC(=O)Nc1ccc(Cl)cc1C(F)(F)F)=N\NC(=O)c1cccs1	i	54	i	i	i	91
O=C(/C=C/c1ccccc1)N1CCC(N2CCC(C(=O)N3CCOCC3)CC2)CC1	i	i	i	i	i	i
C[C@H](CO)N1C[C@H](C)[C@@H](CN(C)Cc2ccc(-c3ccccc3)cc2)Oc2c(NC(=O)c3ccncc3)cccc2C1=O	nt	nt	i	nt	10µM	nt
CCCN(CCC)CC(=O)Nc1cccc2c1OCO2	i	i	i	12µM	?	i
C/C(=N\NC(=O)CCC(=O)Nc1ccccc1)c1cccs1	i	i	i	?	i	i
O=C(NNC(=O)C1C2CCCCC21)c1coc(=O)c(Br)c1 (stereo not drawn)	i	51	i	i	i	57
COc1ccc(NC(C)C(=O)N/N=C/c2ccccc2OCc2ccc(Br)cc2)cc1 (stereo not drawn)	9.3µM	35	i	i	?	145
NC(N)=NC(=S)Nc1ccc(Cl)cc1	i	34	i	i	i	39
CN(Cc1nccn1C)C(=O)CCc1nnc(CCC2CCCCC2)o1	i	i	i	i	i	i
COc1cccc(NC(=S)NC(=O)c2cccnc2)c1	i	18	i	i	i	39
CN(NS(=O)(=O)c1ccccc1)C(=O)c1ccccc1	nt	nt	i	nt	i	nt
O=C(CSc1ccc(-c2ccco2)nn1)N1CCCC1	i	i	i	i	i	i
CCOc1ccc(/C=N/NC(=O)c2cc3c(OC)cc(OC)cc3[nH]2)cc1OC	1.7µM	i	i	0.93µM	?	i
C=C(C)COc1ccc(-c2ncncc2Oc2ccc(OC)cc2)c(O)c1	3.7µM	28.3	i	nt	i	85.1
CC(=O)N1CCCN(C(=O)c2ccc3nc(Cc4ccccc4F)oc3c2)CC1	i	14.4	i	i	i	i
O=C(NC1CC1)c1cc2cc3ccccc3nc2s1	i	41	i	13µM	i	99
Cc1ccc(Cn2c(C)c(C(=O)NCc3ccc4c(c3)OCO4)sc2=O)cc1	nt	nt	i	nt	nt	nt
Cc1ccc(-n2ncc(C#N)c2/N=C/N2CCCCCC2)cc1	?	i	i	i	10µM	i
CCc1noc(C)c1C(=O)NCCN1C(=O)S/C(=C\c2ccccc2F)C1=O	nt	nt	i	nt	nt	nt
CSC1=NCCN1C(=O)Cc1ccc(F)cc1	nt	i	i	9.3µM	i	i
CS(=O)(=O)N1CCc2cc(C(=O)N3CCCCC3)ccc21	i	i	i	i	i	i
O=C(CN1CCCCC1)N/N=C/c1ccc(Cl)cc1	i	14	i	i	i	45
N/C(Cc1ccc(Cl)cc1Cl)=N\OC(=O)Cc1ccccc1	i	20	i	i	i	i
CCN1CCN(c2ccc(N3CCN(S(=O)(=O)c4cc([N+](=O)[O-])ccc4C)CC3)nn2)CC1	10µM	nt	i	?	i	nt
SMILES	Pf growth 48h	Cycloheximide cs	AMA1-RON2 inh	Pf growth 96h	HCV inh	Shiga toxin inh
CCN(CC)CCN(Cc1cc2cccc(C)c2[nH]c1=O)C(=S)Nc1ccccc1	11.7µM	i	?	i	?	i
COc1ccc(C(=O)Nc2cccc(OC(=O)c3ccc(C)c(C)c3)c2)cc1	i	24.4	i	i	?	43.1
COc1ccc(S(=O)(=O)NC2CC(C)(C)NC(C)(C)C2)cc1C(C)C	?	i	i	?	?	i
COc1ccc(S(=O)(=O)N(C)c2ccc(C(=O)N3CCCC3)cc2)cc1	i	i	i	?	i	i
COc1ccc(Cc2nc3ccc(C(=O)N(C)CCO)cc3o2)cc1	i	i	i	i	i	i
O=C(Nc1ccccc1F)Oc1cccc(OC(=O)Nc2ccccc2F)c1	i	45	i	i	i	101
COC(=O)c1ccc(C(=O)NC(=S)Nc2nc3c(s2)CCCC3)cc1	i	20.4	i	i	i	i
COc1ccc(NC(=O)c2cc(S(=O)(=O)N(Cc3ccccc3)c3ccccc3)ccc2Cl)cn1	?	i	i	?	?	i
Cn1c(=O)n(CC(=O)Nc2ccccc2)c2ccccc21	i	i	i	?	i	i
Cc1cc(NC(=O)CCc2ccc(S(=O)(=O)N3CCOCC3)cc2)n(-c2ccccc2)n1	13µM	i	i	?	i	i
C[C@@H](NC(=O)[C@@H]1CCCN1C(=O)[C@@H]1CCCN1C(=O)c1ccc(Cl)cc1)c1ccccc1	nt	nt	i	nt	nt	nt
COc1ccc(OC)c(C(=O)NC(CC(N)=O)c2ccc(N3CCN(c4ccccn4)CC3)c([N+](=O)[O-])c2)c1 (stereo not drawn)	i	i	i	i	i	i
